Results as given in paper PMC8769072, “Proteome‐scale mapping of binding sites in the unstructured regions of the human proteome” (Molecular Systems Biology, 2022).

Chain of TSG101 1-145, Q99816 (Q99816 1-145): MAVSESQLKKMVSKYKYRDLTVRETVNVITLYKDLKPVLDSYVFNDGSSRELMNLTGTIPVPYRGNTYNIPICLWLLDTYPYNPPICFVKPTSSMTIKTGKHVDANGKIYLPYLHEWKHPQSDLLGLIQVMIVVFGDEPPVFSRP
Chain of TNKS 174-649, O95271 (O95271 174-649): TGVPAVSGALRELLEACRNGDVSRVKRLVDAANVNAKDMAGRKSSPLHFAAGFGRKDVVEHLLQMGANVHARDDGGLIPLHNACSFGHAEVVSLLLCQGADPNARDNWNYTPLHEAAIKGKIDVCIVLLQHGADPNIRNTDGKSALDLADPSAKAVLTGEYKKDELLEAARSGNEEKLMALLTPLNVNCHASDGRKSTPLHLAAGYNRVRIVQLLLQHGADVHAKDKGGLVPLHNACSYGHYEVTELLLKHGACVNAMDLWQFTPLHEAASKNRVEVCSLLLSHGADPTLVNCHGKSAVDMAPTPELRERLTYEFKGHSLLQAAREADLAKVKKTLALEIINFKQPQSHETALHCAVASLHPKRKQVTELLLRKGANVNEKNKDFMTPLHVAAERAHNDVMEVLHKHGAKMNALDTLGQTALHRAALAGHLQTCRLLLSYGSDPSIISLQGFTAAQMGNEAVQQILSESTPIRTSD

| Binder | selected by phage display (TSG101 1-145, Q99816) | selected by phage display (TNKS 174-649, O95271) |
| --- | --- | --- |
| PVVPTAPELQPSTSTD | confidence 3 (active) | – |
| QYVTREPPEGSLLDVD [FAM83H, Q6ZRV2] | – | confidence 2 (active) |
| PTAPELRPSTSTDRPV | confidence 3 (active) | – |
| DYVLTYNYEGRGSPAG [DSC3, Q14574] | – | confidence 2 (active) |
| ATGSDPLWQRLEPAGH [PLCH2, O75038] | – | confidence 4 (active) |
| DELRMEPLGLEGLNML [CRTC2, Q53ET0] | – | confidence 3 (active) |
| SVLQPGIAMETRGLAD [CNGA3, Q16281] | – | confidence 2 (active) |
| GTREDPAGQETTAITN [LINC01547, P58512] | – | confidence 2 (active) |
| SQPSAPDFVQRGFDSF [UTRN, P46939] | confidence 2 (active) | – |
| GGRTPAARDSIVREVI [MTHFD1L, Q6UB35] | – | confidence 2 (active) |
| LDMHTVTREEGEGMET [GCC2, Q8IWJ2] | – | confidence 3 (active) |
| TSVVGFSADGMRPEAI [MAP4K4, O95819] | – | confidence 2 (active) |
| QERLIPLGHASKSAPM [ERRFI1, Q9UJM3] | – | confidence 2 (active) |
| PQLPHLQRSPPDGQSF [SH3BP2, P78314] | – | confidence 2 (active) |
| AQVLSQRLEAEGLSTL [LENG9, Q96B70] | – | confidence 2 (active) |
| RTESIRWLIPGQEQEH [TXNDC15, Q96J42] | – | confidence 3 (active) |
| SVAKAVQASAPADERI [STOX1, Q6ZVD7] | confidence 3 (active) | – |
| MARPDPSAPPSLLLLL [FZD5, Q13467] | confidence 2 (active) | – |
| PSALPSVPEPSAPAAP [TRIM47, Q96LD4] | confidence 3 (active) | – |
| SLPHTPTTPTAPLTPV [FOXP1, Q9H334] | confidence 3 (active) | – |
| VGAKALPTAPPPPPLP [INF2, Q27J81] | confidence 3 (active) | – |

| Binder | selected by phage display (TSG101 1-145, Q99816) | selected by phage display (TNKS 174-649, O95271) |
| --- | --- | --- |
| EVHTAPSAPLAFGSQQ [ZNF589, Q86UQ0] | confidence 3 (active) | – |
| LPSAPGAEQTAGSLLY [E2F3, O00716] | confidence 2 (active) | – |
| VTVVPTAPDPVPADSV [CABIN1, Q9Y6J0] | confidence 3 (active) | – |
| REAPEGMASSLGALNL [CACNA1S, Q13698] | – | confidence 4 (active) |
| YLSFRSVGDGLSTSAV [CSB-PGBD3, P0DP91] | – | confidence 3 (active) |
| QTIERMGSGVERMGPA | – | confidence 3 (active) |
| SLIERGAAAGSEDAVK [SPTAN1, Q13813] | – | confidence 2 (active) |
| TLNERLAAEGQAIDGA [WDR37, Q9Y2I8] | – | confidence 3 (active) |
| MMVESASETIRSAPSG [FOXP4, Q8IVH2] | – | confidence 3 (active) |
| EPWLDRVIQGSSTSSS [DIP2A, Q14689] | – | confidence 3 (active) |
| AEASAPPAPELFSPPV [EME1, Q96AY2] | confidence 2 (active) | – |
| ARQEPQGQEHQVDNTV [AMOTL1, Q8IY63] | – | confidence 3 (active) |
| AEPSAPSLPAGPTGVE [TMEM131L, A2VDJ0] | confidence 3 (active) | – |
| VTSSPIRGAGDGMETE [BLZF1, Q9H2G9] | – | confidence 2 (active) |
| SVERMGSGIERMGPLG | – | confidence 4 (active) |
| EVLASAPPLPPSTAAP [WASH4P, A8MWX3] | confidence 3 (active) | – |
| ERSSGDGEELERLTKP [SLC35A5, Q9BS91] | – | confidence 3 (active) |
| LPPAEAVRWAPVGAVA [RUNDC1, Q96C34] | – | confidence 4 (active) |
| SPQFVGNLRESPLGQE [CCNH, P51946] | – | confidence 2 (active) |
| LFLPRTEADGKSYVKY [ENDOG, Q14249] | – | confidence 4 (active) |
| TAAIPSAPVLPPPPVH [YLPM1, P49750] | confidence 4 (active) | – |

| Binder | selected by phage display (TSG101 1-145, Q99816) | selected by phage display (TNKS 174-649, O95271) |
| --- | --- | --- |
| VTLPTAPNMNSEPTLQ [MFSD6, Q6ZSS7] | confidence 3 (active) | – |
| PTAPIFLQGLSDLKVM [MYLK, Q15746] | confidence 3 (active) | – |
| HGDGEVRQPPVGIAVA [BAHCC1, Q9P281] | – | confidence 2 (active) |
| AVGASAPSAPTAHPQP [DCAF1, Q9Y4B6] | confidence 2 (active) | – |
| VPGLGGPGESRHEPLG [HOXA13, P31271] | – | confidence 2 (active) |
| EHAELAPPAPSAPSWG [SHKBP1, Q8TBC3] | confidence 3 (active) | – |
| PSAPLPFVPPPAVPSV [PRRC1, Q96M27] | confidence 4 (active) | – |
| EEDADTMRLQPIGRDK [RSF1, Q96T23] | – | confidence 3 (active) |
| RGLVDGGEAVEARLRD [CGN, Q9P2M7] | – | confidence 3 (active) |
| MSGLVLGQRDEPAGHR [KLC4, Q9NSK0] | – | confidence 2 (active) |
| AQQALERTPGDGLATM [THAP4, Q8WY91] | – | confidence 3 (active) |
| GGLDGPRLAIPGMDGG [PAN3, Q58A45] | – | confidence 3 (active) |
| GGGPDRLEPEMVRMVV [NAB2, Q15742] | – | confidence 2 (active) |
| VVVPSAPEVQETTRML [NEO1, Q92859] | confidence 2 (active) | – |
| RVVDGAEMALPGLATQ [KIF26B, Q2KJY2] | – | confidence 2 (active) |
| RQEALGAEHNSSALLP [AKAP13, Q12802] | – | confidence 3 (active) |
| DIRGLAAGSAETLPAN [PPFIA1, Q13136] | – | confidence 2 (active) |
| PSAPDMEDFGLVKLPH [POLE, Q07864] | confidence 2 (active) | – |
| IGRISAEGGEQVERVV [APOL2, Q9BQE5] | – | confidence 3 (active) |
| PTPTAPLLPPQPATPL [EP300, Q09472] | confidence 2 (active) | – |
